Records with an inconclusive call do not appear. Active and inactive are the calls of the source. Calls follow the shape of the dose curve; as a rule, active = well fitted inhibition curve with a large enough effect; inconclusive = small, poorly fitted or top-dose-only effect; inactive = no such curve, though single readings can be large or run the other way.
Test: Acumen qHTS Assay for Inhibitors of the mTORC1 Signaling Pathway in MEF (Tsc2-/-, p53-/-) Cells: Hit Validation; also: nearly all actives have a fitted effect of over 65% in size
Settings: Acumen imaging; activity change, negative = inhibition: at 37.3 µM (top of the series)
Source text: The mammalian target of rapamycin (mTOR) is an intracellular serine/threonine kinase Aberrant regulation of mTOR signaling plays a causative role in a number of human diseases, including cancer, benign tumors such as lymphangioleiomyomatosis (LAM) and Tuberous Sclerosis Complex (TSC), and metabolic diseases such as diabetes and obesity. This project aims to identify inhibitors of ribosomal protein S6 (rpS6) phosphorylation. The phosphorylation of rpS6 is a key event downstream of mTOR activation. The assay uses a phospho-specific antibody of phospho-rpS6 to detect inhibitors of mTOR activation. Mutations in the Tsc1 and Tsc2 genes are the underlying genetic lesions responsible for TSC, causing constitutive activation of the mTORC1 pathway and leading to profound effects on cell metabolism. Aberrant metabolism in cancer has recently received significant attention as a target to develop therapeutic agents in the treatment of cancer.1 As Tsc2-/- cells have lost the ability to respond to energy and growth factor deprivation, these cells are unable to properly down regulate cellular biosynthetic processes in response to metabolic stress, and are thus extremely sensitive to glucose deprivation-induced death.2 A central goal of this project is to explore the unique cell survival and metabolic properties of cells with Tsc1 or Tsc2 by screening for compounds that selectively target the Tsc2-/- MEFs by screening both Tsc2-/- and WT MEF cell lines. We hope to better understand these aspects of TSC physiology in order to exploit them for therapeutic benefit.
NIH Molecular Libraries Probe Production Centers Network [MLPCN]
NIH Chemical Genomics Center [NCGC]
Assay Submitter (PI): Blenis, John; Harvard University
For quantitative high throughput analysis of mTORC1 signaling, we developed a cell-based assay for immuno-fluorescence based detection of rpS6 phosphorylation on the Acumen Explorer that will be used a platform for the primary small molecule screen. Mouse embryonic fibroblasts (MEFs) are cultured in 1536-well plates using DMEM + 10% FBS. Twenty-four hrs after plating, test compounds (solubilized in DMSO) are delivered and incubated with the cells for 24 hrs at 37 degree Celsius. Following the incubation, media with compound is aspirated and the cells are fixed in 4% paraformaldehyde (PFA) containing PBS + 0.2% TX-100. Next, PFA is aspirated, cells are washed two times with PBS plus 0.2% TX-100 and the cells are blocked for 1 hr at room temperature (blocking buffer: LiCOR Blocking Buffer plus 0.2% TX-100). This is followed by aspiration and staining with Alexa-488 conjugated-phospho-rpS6 Ser235/236 antibody for 2 hours at room temperature (Cell Signaling Technology # 4803, 1:50 dilution in blocking buffer). Cells are washed two times with PBS plus 0.2% TX-100, and stained with 10 uM propidium iodide (PI) for 20-25 minutes for cell number measurement (1:500 dilution of Hoescht staining is also added for IN Cell imaging). The plates are scanned on the Acumen Explorer laser scanning instrument (TTP Labtech) using the 488nm laser for simultaneous excitation of the Alexa-488 and PI. […] Fluorescence emission from the PI stain is selected using a 575-640 nm band pass filter. The normalized phospho-S6 staining is calculated as the ratio of the integrated Alexa 488 intensity divided by the integrated PI intensity for the single concentration rapamycin control (7.5 nM) and DMSO columns. […] Inhibition of the pathway is defined based on the normalized phospho-S6 intensity in rapamycin treated cells. Active cells are defined as those with a normalized phospho-S6 staining above this threshold, and each treatment is reported as the % positive cells in the well, where thresholds are defined by selecting wells with the highest and lowest signal and differentiating between the % non-active and % active populations. In addition to the pathway specific phospho-S6 endpoint, the number of PI stained cells from the Acumen is recorded as a measure of cell viability. […]
`CCN(CC)C(=O)c1ccc(NC(=O)CCn2nc(-c3ccc(C)cc3)c3ccccc3c2=O)cc1` showed an activity change, negative = inhibition of -9.62%.
In the case of `COc1ccc(C(=O)Nc2ccc3c(c2)N(C)C(=O)c2ccccc2S3)cc1OC`, the Potency is reported as 10.4 µM (active).
Work on `CCOc1ccc(CN(CCc2ccc3c(c2)OCO3)Cc2ccc(C)cc2)cc1` yielded an activity change, negative = inhibition of -0.408%.
For `CCOc1ccc(/C=C/c2nc(C#N)c(NCc3ccccc3)o2)cc1`, the Potency was 1.04 µM (active).
With `COc1ccc(N2CCN(C(=O)C3CCCN(S(=O)(=O)c4ccc5c(c4)CCCN5C(C)=O)C3)CC2)cc1` (configuration not stated) the Potency was 16.5 µM (active).
With `Cc1ccc(-n2c(/C=C/c3ccc(Br)s3)nc3ccccc3c2=O)cc1C` the activity change, negative = inhibition was -10.2%.
For `COc1ccccc1N=c1scc(-c2ccc(S(=O)(=O)N3CCCC3)cc2)n1C`, the Potency was 5.85 µM (active).
With `CN[C@@H]1C[C@@]2(C)O[C@@H]([C@@H]1OC)n1c3ccccc3c3c4c(c5c6ccccc6n2c5c31)C(=O)NC4` the Potency was 0.0163 µM (active).
With `O=C(NCCc1ccc(Cl)cc1)C(=O)NCC(c1cccs1)S(=O)(=O)c1cccs1` (configuration not stated) the activity change, negative = inhibition was -3.28%.
With `O=C(c1ccccc1)c1ccc2nc(N3CCN(c4ccc(F)cc4)CC3)c3nncn3c2c1` the Potency was 18.5 µM (active).
With `COc1ccc2nc(NC(=O)c3nc(S(=O)(=O)Cc4cccc(C)c4)ncc3Cl)sc2c1` the Potency was 2.07 µM (active).
With `Cc1oc(-c2ccc(Cl)cc2)nc1CN1CCC(C(=O)NCCCN2CCN(c3cccc(Cl)c3)CC2)CC1` the Potency was 5.85 µM (active).
In the case of `Cc1cccc(N(CC(=O)NCCSc2ccc(Cl)cc2)S(=O)(=O)c2ccccc2)c1C`, the Potency is reported as 13.1 µM (active).
With `COc1ccc(S(=O)(=O)NCCc2sc3nc(-c4ccc(C)cc4)nn3c2C)cc1F` the Potency was 7.36 µM (active).
Molecule `NC(N)=NC(=O)c1nc(Cl)c(N)nc1N` has an activity change, negative = inhibition of 57.9%.
In the case of `CCCCOc1ccc(CN2C(=O)C(=O)c3cc(C)ccc32)cc1OC`, the Potency is reported as 0.261 µM (active).
In the case of `Cc1ccccc1-c1nc(CN2C(=O)CN=C(c3ccccc3)c3ccccc32)c(C)o1`, the activity change, negative = inhibition is reported as -13.1%.

Reference: PubChem BioAssay AID651784 (National Center for Advancing Translational Sciences (NCATS), 2012)
Potency is read from the fitted curve at half-maximal effect.
